# From PubChem BioAssay
# Calls of active or inactive are those of the source. Unless noted, no rule for the calls is given here.
# Columns and labels:
# [1] = test system: Wnt5a (protein binding on small-molecule microarray); assay: Wnt5a binders on small-molecule microarray, primary screen, biophysical, 635/667 nm fluorescence (AID 1142); settings: 635 nm fluorescence, higher = more signal;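 also: fluorescence read at 667 nm with signal to noise per printed feature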
# [2] = cell viability in Huh7 cells, primary screen, cytotoxicity control for HCV replication inhibitor project, CellTiter-Glo luminescence, basal, 48 h (AID 1143); settings: Huh7 HCV replicon, higher = more signal, called active from +8 up or from −8 down;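 also: Huh7 hepatoma cells carrying a hepatitis C replication reporter with no stimulus; test concentration not given here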
# [3] = P. aeruginosa biofilm formation inhibitors, primary screen, PAO1 strain, BacTiter-Glo luminescence, LB-PBS (AID 1144); settings: 12 h, higher = more signal
# [4] = CREB reporter modulators without forskolin, primary screen, cell-based, PC12, CRE-LacZ reporter, unstimulated (AID 1145); settings: no forskolin, luminescence, 4.5 h, higher = more signal, called active from +8 up or from −8 down
# [5] = CREB reporter modulators under forskolin, primary screen, cell-based, PC12, CRE-LacZ reporter, forskolin-stimulated (AID 1146); settings: luminescence, 4.5 h, higher = more signal, called active from +8 up or from −8 down;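 also: PC12 cells with 6xCRE LacZ reporter stimulated by forskolin 10 µM; beta-galactosidase reporter signal reflecting CREB driven transcription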
# [6] = target: Streptavidin (Streptomyces avidinii) (UniProt P22629); assay: streptavidin binders on small-molecule microarray, primary screen, artefact control for SMM compound annotation, biophysical, 635/667 nm fluorescence (AID 1147); settings: streptavidin binding, higher = more signal;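 also: signal reflects streptavidin binding to arrayed compounds as a control protein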
# [7] = small-molecule binders of probe aInhba, primary screen, biochemical, small-molecule microarray, 635/667 nm fluorescence (AID 1148); settings: higher = more signal;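 also: score merges 667nm spot fluorescence with signal-to-noise for antibody binding to printed compounds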
# Torsin-1A (Homo sapiens) [8] = target: Torsin-1A (Homo sapiens) (UniProt O14656); assay: torsin A binders from cell lysate, primary screen, small-molecule microarray, wild-type, 635/667 nm (AID 1149); settings: COS7 hTOR1A-WT lysate, 635 nm fluorescence, higher = more signal
# Torsin-1A (Homo sapiens) [9] = target: Torsin-1A (Homo sapiens) (UniProt O14656); assay: small-molecule binders of mutant TOR1A in lysate, primary screen, cell lysate, small-molecule microarray, COS7 lysate, 635/667 nm fluorescence (AID 1150); settings: COS7 hTOR1A mutant lysate, 635 nm fluorescence, higher = more signal;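 also: score pools 667 nm emission and signal to noise measuring lysate protein binding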
# [10] = test system: Sonic hedgehog protein (Shh); assay: small-molecule binders of Shh protein, primary screen, biochemical, small-molecule microarray, 635/667 nm fluorescence (AID 1151); settings: small-molecule microarray binding, 635 nm fluorescence; higher = more signal;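 also: Shh protein binding to compounds spotted on small-molecule microarray slides; score combines spot fluorescence intensity with signal-to-noise across triplicate slides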
# [11] = E. coli DRC41 culture turbidity changes, primary screen, E. coli filamentation inducer project, strain DRC41, OD650, 48 h (AID 1152);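 also: E. coli MC1000 strain DRC41 lacking acrAB efflux pump and sulA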; settings: E. coli DRC41 (acrAB sulA), higher = more signal, called active from +8 up or from −8 down
# [12] = small-molecule binders of probe aLefty1, primary screen, biochemical, small-molecule microarray, 635/667 nm fluorescence (AID 1153); settings: higher = more signal;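 also: score merges spot fluorescence with signal-to-noise ratio from the scanned slide images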
# [13] = PSAC antagonists in infected red cells, primary screen, cell-based, P. falciparum Indochina, OD700, 1 h (AID 1154); settings: P. falciparum Indochina infected RBC osmotic lysis, higher = more signal, called active from +8 up or from −8 down
# [14] = PSAC antagonists in infected red cells, primary screen, cell-based, P. falciparum Indochina, OD700, 2 h (AID 1155);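 also: lysis reports solute entry through the parasite surface anion channel PSAC; channel blockers reduce lysis of infected cells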; settings: P. falciparum Indochina infected erythrocytes, osmotic lysis OD700; higher = more signal, called active from +8 up or from −8 down
# [15] = osmotic lysis modulators in infected erythrocytes, primary screen, PSAC antagonist project, cell-based, P. falciparum Indochina, OD700, 3 h (AID 1156); settings: higher = more signal, called active from +8 up or from −8 down
# [16] = PSAC antagonists in infected red cells, primary screen, cell-based, P. falciparum Indochina, OD700, 18 h (AID 1157); settings: P. falciparum Indochina infected erythrocytes, osmotic lysis OD700, 18 h; higher = more signal, called active from +8 up or from −8 down
# [17] = modulators of S6 phosphorylation in cells, primary screen, cell-based, A549, cytoblot, luminescence, serum-stimulated (AID 1158); settings: A549 phospho-S6 cytoblot, 5 h, higher = more signal;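 also: serum-stimulated A549 lung adenocarcinoma cells; signal is phosphorylated S6 detected by cytoblot immunostaining with HRP secondary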
# [18] = target: NADPH oxidase 2 (Homo sapiens) (UniProt P04839); assay: NOX2-dependent H2O2 signal modulators, primary screen, NOX inhibitor project, cell-based, HEK293-NOX2, PMA-stimulated, Amplex Red fluorescence (AID 1159); settings: 45 min, higher = more signal, called active from +8 up or from −8 down; also: test concentration not given here
# [19] = target: NADPH oxidase 4 (Homo sapiens) (UniProt Q9NPH5); assay: NOX4-dependent H2O2 signal modulators, primary screen, NOX inhibitor project, cell-based, HEK293-NOX4, tetracycline-induced, Amplex Red fluorescence (AID 1160); settings: 45 min, higher = more signal, called active from +8 up or from −8 down
# [20] = target: NADPH oxidase 5 (Homo sapiens) (UniProt Q96PH1); assay: NOX5-dependent H2O2 signal modulators, primary screen, NOX inhibitor project, cell-based, HEK293-NOX5, Amplex Red fluorescence (AID 1161); settings: HEK293-NOX5, ionomycin, 45 min, higher = more signal
# Sequence of NADPH oxidase 5 (Homo sapiens) (Q96PH1 whole entry, looked up): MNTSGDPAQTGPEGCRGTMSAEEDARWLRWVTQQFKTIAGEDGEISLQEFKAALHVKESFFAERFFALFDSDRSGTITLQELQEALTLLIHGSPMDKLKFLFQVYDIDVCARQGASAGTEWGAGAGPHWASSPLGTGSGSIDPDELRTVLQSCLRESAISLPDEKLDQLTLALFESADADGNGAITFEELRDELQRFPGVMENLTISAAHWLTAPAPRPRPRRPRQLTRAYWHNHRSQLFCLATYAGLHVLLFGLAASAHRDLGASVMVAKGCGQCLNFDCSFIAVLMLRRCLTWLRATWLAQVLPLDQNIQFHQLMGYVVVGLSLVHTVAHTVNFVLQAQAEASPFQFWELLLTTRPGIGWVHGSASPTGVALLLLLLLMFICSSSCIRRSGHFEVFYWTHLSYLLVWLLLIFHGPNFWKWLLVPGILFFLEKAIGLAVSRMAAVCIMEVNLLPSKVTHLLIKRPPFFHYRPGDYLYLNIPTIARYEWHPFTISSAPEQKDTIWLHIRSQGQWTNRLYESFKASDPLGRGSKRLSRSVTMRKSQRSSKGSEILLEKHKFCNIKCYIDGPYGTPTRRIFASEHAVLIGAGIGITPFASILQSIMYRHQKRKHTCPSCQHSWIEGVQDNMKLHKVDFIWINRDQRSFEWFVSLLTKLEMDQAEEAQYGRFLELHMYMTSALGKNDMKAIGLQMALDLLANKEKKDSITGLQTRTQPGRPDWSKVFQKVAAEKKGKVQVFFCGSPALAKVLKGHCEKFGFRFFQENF
# Sequence of NADPH oxidase 4 (Homo sapiens) (Q9NPH5 whole entry, looked up): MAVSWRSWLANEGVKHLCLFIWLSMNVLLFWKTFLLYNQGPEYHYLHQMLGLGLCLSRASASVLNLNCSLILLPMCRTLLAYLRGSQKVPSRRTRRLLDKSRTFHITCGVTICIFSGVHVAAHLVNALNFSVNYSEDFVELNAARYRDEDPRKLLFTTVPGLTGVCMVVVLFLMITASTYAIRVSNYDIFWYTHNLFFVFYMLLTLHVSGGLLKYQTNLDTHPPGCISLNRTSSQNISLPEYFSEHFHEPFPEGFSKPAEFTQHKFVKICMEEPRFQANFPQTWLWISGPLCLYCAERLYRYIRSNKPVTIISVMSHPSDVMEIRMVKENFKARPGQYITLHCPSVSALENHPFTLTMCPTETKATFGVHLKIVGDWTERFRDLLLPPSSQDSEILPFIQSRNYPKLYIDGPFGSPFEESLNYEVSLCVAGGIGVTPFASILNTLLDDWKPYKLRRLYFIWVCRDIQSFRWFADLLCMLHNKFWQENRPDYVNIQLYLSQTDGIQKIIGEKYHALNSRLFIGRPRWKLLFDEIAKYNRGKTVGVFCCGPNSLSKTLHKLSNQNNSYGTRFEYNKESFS
# Sequence of Torsin-1A (Homo sapiens) (O14656 whole entry, looked up): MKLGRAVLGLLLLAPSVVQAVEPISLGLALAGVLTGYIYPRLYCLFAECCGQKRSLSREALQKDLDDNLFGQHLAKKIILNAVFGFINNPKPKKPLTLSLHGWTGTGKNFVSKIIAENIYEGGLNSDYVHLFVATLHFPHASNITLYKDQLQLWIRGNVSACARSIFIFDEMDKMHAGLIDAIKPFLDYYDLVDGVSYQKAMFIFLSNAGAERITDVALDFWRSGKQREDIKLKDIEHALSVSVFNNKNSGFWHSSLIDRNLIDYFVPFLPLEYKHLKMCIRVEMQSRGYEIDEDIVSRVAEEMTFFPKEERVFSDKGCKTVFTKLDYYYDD
# Sequence of NADPH oxidase 2 (Homo sapiens) (P04839 whole entry, looked up): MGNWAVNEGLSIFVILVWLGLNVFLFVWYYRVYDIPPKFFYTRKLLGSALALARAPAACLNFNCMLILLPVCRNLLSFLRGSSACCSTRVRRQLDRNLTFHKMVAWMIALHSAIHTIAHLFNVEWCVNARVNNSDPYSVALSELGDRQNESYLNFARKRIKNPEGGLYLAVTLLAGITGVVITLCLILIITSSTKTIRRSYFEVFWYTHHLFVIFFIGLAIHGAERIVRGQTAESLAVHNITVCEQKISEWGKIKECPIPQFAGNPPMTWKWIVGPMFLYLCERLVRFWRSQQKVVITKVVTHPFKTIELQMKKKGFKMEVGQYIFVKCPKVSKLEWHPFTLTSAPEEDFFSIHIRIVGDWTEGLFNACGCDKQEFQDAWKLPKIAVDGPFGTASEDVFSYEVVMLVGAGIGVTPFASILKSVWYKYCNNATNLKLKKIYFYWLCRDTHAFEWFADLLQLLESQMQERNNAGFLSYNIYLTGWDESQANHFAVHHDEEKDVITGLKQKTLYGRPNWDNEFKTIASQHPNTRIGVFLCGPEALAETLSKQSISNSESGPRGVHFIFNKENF
# Sequence of Streptavidin (Streptomyces avidinii) (P22629 whole entry, looked up): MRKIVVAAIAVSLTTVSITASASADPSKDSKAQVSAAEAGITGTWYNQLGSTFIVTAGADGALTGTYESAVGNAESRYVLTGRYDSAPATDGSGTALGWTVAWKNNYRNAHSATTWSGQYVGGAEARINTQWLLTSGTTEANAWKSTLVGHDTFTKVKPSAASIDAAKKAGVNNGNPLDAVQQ
SMILES,composite z-score [1],z-score [2],z-score [3],z-score [4],z-score [5],composite z-score [6],composite z-score [7],composite z-score (Torsin-1A (Homo sapiens) [8]),composite z-score (Torsin-1A (Homo sapiens) [9]),composite z-score [10],z-score [11],composite z-score [12],z-score [13],z-score [14],z-score [15],z-score [16],z-score [17],z-score [18],z-score [19],z-score [20]
C=CCOC(=O)[C@H]1[C@@H]2C(=O)O[C@@H](c3ccccc3)[C@@H](c3ccccc3)N2[C@@H](c2ccc(OCCOC(=O)[C@H]3C[C@H]4C(=O)N5CCC[C@H]5C(=O)N4[C@H]3c3ccc(O)cc3)cc2)[C@]12C(=O)Nc1ccccc12,0.753,-0.568 (inactive),-0.696 (inactive),0.415 (inactive),-0.702 (inactive),0.116,-0.217,0.874,1.1,1.8,-0.827 (inactive),0.227,1.72 (inactive),1.25 (inactive),1.58 (inactive),0.889 (inactive),-0.352,2.25 (inactive),1.39 (inactive),1.87
CN1C(=O)C2C=CC(C(O)Cc3ccccc3)N(Nc3ccccc3)C2C1=O (stereo not given),-0.0943,0.329 (inactive),-1.16 (inactive),0.626 (inactive),0.0426 (inactive),0.996,0.0622,0.279,0.444,-0.52,-1.55 (inactive),-0.0501,1.15 (inactive),0.872 (inactive),0.215 (inactive),0.9 (inactive),-0.709,-1.57 (inactive),-4.77 (inactive),-3.59
[N-]=[N+]=Nc1ccccc1[C@H]1OC(c2ccc(OCCCO)cc2)=N[C@@]1(Cc1ccccc1)C(=O)O,0.0316,-1.1 (inactive),-0.0839 (inactive),-0.0249 (inactive),-1.38 (inactive),0.365,0.0342,0.395,0.306,1.07,0.409 (inactive),0.346,32 (active),27.2 (active),1.65 (inactive),7.43 (inactive),-0.259,-0.0311 (inactive),1.5 (inactive),1.75
CCCCCN1CC=CC23O[C@@H]4/C=C\CCCOC(=O)C4[C@H]2C(=O)N(C(CO)C(C)C)[C@@H]3C1=O (stereo not given in full),0.175,-0.0623 (inactive),-1.6 (inactive),-0.899 (inactive),0.373 (inactive),-0.739,-0.128,-0.731,-0.436,0.976,1.52 (inactive),-0.113,0.724 (inactive),0.264 (inactive),0.29 (inactive),0.0866 (inactive),0.0595,1.59 (inactive),0.481 (inactive),2.17
O=C1OCCC/C=C\[C@H]2OC34C=CCN(c5ccc6ccccc6c5)C(=O)[C@H]3N(CCCCCCO)C(=O)[C@@H]4C12 (stereo not given in full),-0.694,0.117 (inactive),-1.7 (inactive),0.61 (inactive),-0.677 (inactive),-1.1,-0.128,-1.12,-1.2,-0.0305,1.63 (inactive),0.325,3.35 (inactive),-0.781 (inactive),0.562 (inactive),-1.46 (inactive),1.4,1.52 (inactive),0.341 (inactive),2.26
